The values that follow come from ChEMBL document CHEMBL3988442, “University of Dundee, Small-Polar-MMV Screening Library” (2021).

In one experiment the target is T1, Tyrosyl-tRNA synthetase, putative (Trypanosoma cruzi (strain CL Brener)) (UniProt Q4DSP6).
T1 sequence (whole entry): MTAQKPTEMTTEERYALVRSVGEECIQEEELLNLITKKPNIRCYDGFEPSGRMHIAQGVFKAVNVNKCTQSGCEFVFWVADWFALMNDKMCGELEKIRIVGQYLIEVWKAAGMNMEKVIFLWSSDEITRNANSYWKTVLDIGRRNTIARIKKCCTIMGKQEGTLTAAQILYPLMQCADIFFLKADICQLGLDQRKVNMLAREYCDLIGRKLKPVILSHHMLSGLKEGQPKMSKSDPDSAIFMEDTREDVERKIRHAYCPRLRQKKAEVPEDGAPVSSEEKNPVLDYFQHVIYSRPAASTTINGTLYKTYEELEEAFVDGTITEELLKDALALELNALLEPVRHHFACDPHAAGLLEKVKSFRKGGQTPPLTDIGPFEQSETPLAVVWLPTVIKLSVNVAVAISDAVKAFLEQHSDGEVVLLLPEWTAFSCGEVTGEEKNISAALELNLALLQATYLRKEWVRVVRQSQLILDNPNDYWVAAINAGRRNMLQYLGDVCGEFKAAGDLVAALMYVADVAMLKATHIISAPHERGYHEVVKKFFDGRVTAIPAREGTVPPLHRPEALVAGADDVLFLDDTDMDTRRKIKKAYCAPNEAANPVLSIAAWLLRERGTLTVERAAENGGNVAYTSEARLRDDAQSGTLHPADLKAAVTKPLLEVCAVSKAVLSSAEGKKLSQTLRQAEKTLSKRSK
The experiment is described as follows: Trypanosoma cruzi tyrosyl tRNA synthetase (TcYRS) _High Tyrosine SOP. Format: functional. On the set-up: scale not given: in the data most compounds retested in dose-response had high values. The settings on record: 30 µM.
For the compound `O=C(NCC1CC1)[C@@H]1CCO[C@@H]2CCN(Cc3ccco3)C[C@H]21`, the Percent Effect is -3.12%.
As for `CC(C)Nc1ncnc2c1CCN(C(=O)c1ccncc1F)CC2`, the Percent Effect is 3.24%.
With `Cc1nc[nH]c1CN1C[C@@H]2CC[C@H](C1)N(C(=O)CCNS(C)(=O)=O)C2`, the Percent Effect came to 5.26%.
As to `O=C(N[C@@H]1CN(c2ncccn2)C[C@@H]2CCCO[C@@H]21)c1cnccn1`, the Percent Effect is -7.29%.
As for `CNc1cncc(C2CCCN2Cc2ccccn2)n1` (stereo not drawn), the Percent Effect is 9.68%.
As for `Fc1ccc2[nH]c(C3CCCN3CCc3ccccn3)nc2c1` (stereo not drawn), the Percent Effect is 13.5%.
On to `CS(=O)(=O)NCc1cn2c(n1)CN(C(=O)c1ccc[nH]1)CC2`, for which the Percent Effect turned out to be 7.45%.
On to `O=C(CCNS(=O)(=O)c1ccccc1)NCc1ccoc1`, for which the Percent Effect was 8.2%.
For the compound `O=C(NCc1ccc(-n2cncn2)nc1)c1ccoc1`, the Percent Effect is 4.43%.
Turning to `Cn1ccnc1CN1CCC2(CC(=O)N(c3cccc(F)c3)C2)C1` (stereo not drawn), the Percent Effect came out at 7.41%.
As to `CC(C)c1nc2n(n1)CC(NCc1nc(-c3cccnc3)no1)CC2` (stereo not drawn), the Percent Effect came out at 3.81%.
`O=C(NCc1nnc2n1CCCC2)N1CCc2ccccc2C1`: the Percent Effect came to 1.04%.
Same read-out and setting: under `Cc1oc(C)c(C(=O)N2CCCN(Cc3cscn3)CC2)c1C` stands 6.67%; under `COc1c(CNC2CCN(C(=O)C3CC3)CC2)c(C(C)C)nn1C`, 6.4%.
On the same count and under the same terms, under `CN(C)C(=O)c1ccc(CNC(=O)NCCN(C)C2CCCC2)cc1` stands 7.39%; under `CC(C(=O)N1CCCN(Cc2ccc(C#N)cc2)CC1)n1ccnc1` (stereo not drawn), 4.41%; under `CCOc1ccccc1C(CC(=O)Nc1ccc(C)cn1)NC(C)=O` (stereo not drawn), 8.33%.
On the same count and under the same terms, with `CC(C)COC(C)C(=O)NCc1ccc(OC(C)C)nc1` (stereo not drawn) the figure was 8.57%; with `O=C(CNCCn1cccn1)NCC1(c2ccccc2)CC1`, 3.81%.
Regarding `O=C(NC1CCC1)[C@@H]1C[C@@H]2CCN(Cc3cccs3)C[C@@H]2O1`, the Percent Effect stood at 3.19%.
On the same count and under the same terms, under `CN(C)CC1(O)CCN(S(=O)(=O)c2ccc(F)cc2)C1` (stereo not drawn) stands 5.38%.
Take `Cc1ncsc1-c1nnc(C2CCN(Cc3ccc(F)cc3)CC2)o1`: the Percent Effect was found to be 0%.
In the case of `Cc1ncc(CN(C)CC2CCCN2c2cccnn2)s1` (stereo not drawn), the Percent Effect worked out at 9.38%.
As for `CN(C)CCn1c(=O)oc2ccc(NC(=O)CC(C)(C)C)cc21`, the Percent Effect is 10.4%.
In the case of `O=C(NCC(O)c1ccccc1Cl)c1cccc(-n2cnnn2)c1` (stereo not drawn), the Percent Effect turned out to be 3.23%.
`COCC(NC(=O)c1cnn(C)c1)c1cccc(C(F)(F)F)c1` (stereo not drawn): the Percent Effect was found to be 0%.
With `CC(C)c1nc(C2CCCN2Cc2ccno2)no1` (stereo not drawn), the Percent Effect worked out at 2.91%.
In the case of `CN1CCN(Cc2cscn2)CC(C(=O)N(C)C)C1` (stereo not drawn), the Percent Effect is 8.51%.
With `N#Cc1ccc(CN2CCN(C(=O)C3CCC3)[C@@H]3CS(=O)(=O)C[C@@H]32)cc1`, the Percent Effect came out at 4.3%.
On the same count and under the same terms, with `O=C(NC1CC1)[C@@H]1CCO[C@@H]2CCN(Cc3ccsc3)C[C@H]21` the figure was 0%.
With `COC1CCN(C(=O)c2c(Cl)c3ccccc3n2C)CC1`, the Percent Effect came to 3.83%.
Regarding `OC(CN1CCOCC1)c1ccc(OC(F)(F)F)cc1` (stereo not drawn), the Percent Effect came out at 6.4%.
Consider `CCOCCN1CCN(Cc2nc(C3CC3)no2)CC1CC` (stereo not drawn), for which the Percent Effect was 3.23%.
Consider `CCOC(CC)C(=O)NCCC(=O)N1CCN(c2ncccn2)CC1` (stereo not drawn), for which the Percent Effect amounted to 3.19%.
With `CN(Cc1ccsc1)C(=O)c1cc2c([nH]c1=O)CCCC2=O`, the Percent Effect turned out to be 4.95%.
As for `CC(C)CCN1CN=C(NS(=O)(=O)c2ccc(F)cc2)NC1`, the Percent Effect turned out to be 5.29%.
On to `COCCN1C[C@@H]2CCCO[C@@H]2[C@H](N(C)Cc2ccco2)C1`, for which the Percent Effect was found to be 7.45%.
As for `CN(Cc1cnn(C)c1)C(=O)NC1CCN(c2ncccn2)CC1`, the Percent Effect stood at 1.94%.
In the case of `Cc1nc(C2CCCN2CC(=O)N2CCCc3ccccc32)no1` (stereo not drawn), the Percent Effect is 4.41%.

The target in a further experiment is T1, Tyrosyl-tRNA synthetase, putative (Trypanosoma cruzi (strain CL Brener)). Put plainly: Trypanosoma cruzi tyrosyl tRNA synthetase (TcYRS) SOP. In kind it is functional. On the set-up: scale not given: direction of the effect not stated beside the values. The settings on record: 30 µM.
With `O=C(NCC1CC1)[C@@H]1CCO[C@@H]2CCN(Cc3ccco3)C[C@H]21`, the Percent Effect was -10%.
For the compound `CC(C)Nc1ncnc2c1CCN(C(=O)c1ccncc1F)CC2`, the Percent Effect was 10.3%.
As to `Cc1nc[nH]c1CN1C[C@@H]2CC[C@H](C1)N(C(=O)CCNS(C)(=O)=O)C2`, the Percent Effect was found to be 7.69%.
`O=C(N[C@@H]1CN(c2ncccn2)C[C@@H]2CCCO[C@@H]21)c1cnccn1`: the Percent Effect worked out at 20%.
On the same count and under the same terms, with `CNc1cncc(C2CCCN2Cc2ccccn2)n1` (stereo not drawn) the figure was 9.09%; with `Fc1ccc2[nH]c(C3CCCN3CCc3ccccn3)nc2c1` (stereo not drawn), 23.5%.
Consider `CS(=O)(=O)NCc1cn2c(n1)CN(C(=O)c1ccc[nH]1)CC2`, for which the Percent Effect came to 14.1%.
For `O=C(CCNS(=O)(=O)c1ccccc1)NCc1ccoc1`, the Percent Effect is 16.1%.
Consider `O=C(NCc1ccc(-n2cncn2)nc1)c1ccoc1`, for which the Percent Effect came out at 18.5%.
On the same count and under the same terms, with `Cn1ccnc1CN1CCC2(CC(=O)N(c3cccc(F)c3)C2)C1` (stereo not drawn) the figure was 14.1%.
For the compound `CC(C)c1nc2n(n1)CC(NCc1nc(-c3cccnc3)no1)CC2` (stereo not drawn), the Percent Effect stood at 11.8%.
As for `O=C(NCc1nnc2n1CCCC2)N1CCc2ccccc2C1`, the Percent Effect is 12.7%.
Take `Cc1oc(C)c(C(=O)N2CCCN(Cc3cscn3)CC2)c1C`: the Percent Effect turned out to be 9.41%.
With `COc1c(CNC2CCN(C(=O)C3CC3)CC2)c(C(C)C)nn1C`, the Percent Effect turned out to be 18.5%.
Turning to `CN(C)C(=O)c1ccc(CNC(=O)NCCN(C)C2CCCC2)cc1`, the Percent Effect was 18.5%.
Same read-out and setting: with `CC(C(=O)N1CCCN(Cc2ccc(C#N)cc2)CC1)n1ccnc1` (stereo not drawn) the figure was 12.2%; with `CCOc1ccccc1C(CC(=O)Nc1ccc(C)cn1)NC(C)=O` (stereo not drawn), 17.1%.
Regarding `CC(C)COC(C)C(=O)NCc1ccc(OC(C)C)nc1` (stereo not drawn), the Percent Effect turned out to be 25.9%.
Same read-out and setting: with `O=C(CNCCn1cccn1)NCC1(c2ccccc2)CC1` the figure was 7.06%.
With `O=C(NC1CCC1)[C@@H]1C[C@@H]2CCN(Cc3cccs3)C[C@@H]2O1`, the Percent Effect worked out at 11.5%.
On the same count and under the same terms, under `CN(C)CC1(O)CCN(S(=O)(=O)c2ccc(F)cc2)C1` (stereo not drawn) stands 9.09%; under `Cc1ncsc1-c1nnc(C2CCN(Cc3ccc(F)cc3)CC2)o1`, -6.49%.
Still for that read-out and setting: with `Cc1ncc(CN(C)CC2CCCN2c2cccnn2)s1` (stereo not drawn) the figure was 2.53%.
For the compound `CN(C)CCn1c(=O)oc2ccc(NC(=O)CC(C)(C)C)cc21`, the Percent Effect was 23.5%.
On the same count and under the same terms, with `O=C(NCC(O)c1ccccc1Cl)c1cccc(-n2cnnn2)c1` (stereo not drawn) the figure was 7.5%.
Turning to `COCC(NC(=O)c1cnn(C)c1)c1cccc(C(F)(F)F)c1` (stereo not drawn), the Percent Effect was 0%.
Same read-out and setting: under `CC(C)c1nc(C2CCCN2Cc2ccno2)no1` (stereo not drawn) stands -2.44%; under `CN1CCN(Cc2cscn2)CC(C(=O)N(C)C)C1` (stereo not drawn), 14.1%; under `N#Cc1ccc(CN2CCN(C(=O)C3CCC3)[C@@H]3CS(=O)(=O)C[C@@H]32)cc1`, 8.64%.
Take `O=C(NC1CC1)[C@@H]1CCO[C@@H]2CCN(Cc3ccsc3)C[C@H]21`: the Percent Effect worked out at 0%.
With `COC1CCN(C(=O)c2c(Cl)c3ccccc3n2C)CC1`, the Percent Effect turned out to be 11.1%.
Consider `OC(CN1CCOCC1)c1ccc(OC(F)(F)F)cc1` (stereo not drawn), for which the Percent Effect amounted to 13.6%.
For `CCOCCN1CCN(Cc2nc(C3CC3)no2)CC1CC` (stereo not drawn), the Percent Effect was 7.5%.
`CCOC(CC)C(=O)NCCC(=O)N1CCN(c2ncccn2)CC1` (stereo not drawn): the Percent Effect is 5.2%.
With `CN(Cc1ccsc1)C(=O)c1cc2c([nH]c1=O)CCCC2=O`, the Percent Effect stood at 18.3%.
The same measure, in the same setting: with `CC(C)CCN1CN=C(NS(=O)(=O)c2ccc(F)cc2)NC1` the figure was 10.3%.
Take `COCCN1C[C@@H]2CCCO[C@@H]2[C@H](N(C)Cc2ccco2)C1`: the Percent Effect is 16.7%.
For `CN(Cc1cnn(C)c1)C(=O)NC1CCN(c2ncccn2)CC1`, the Percent Effect was determined as 2.44%.
On the same count and under the same terms, under `Cc1nc(C2CCCN2CC(=O)N2CCCc3ccccc32)no1` (stereo not drawn) stands 4.88%.
